“And” between values parts separate entries of the source, which are not always exact repeats. Identical values can stand only once. Inconclusive results are not listed. The source made the active and inactive calls. Rule for the calls: active = hit-call score of the fitted dose curve at least 0.9, where 1 is the maximum; inconclusive = response in the unintended direction; inactive = score below 0.9.
How the values were obtained:
[1] = test system: rat CYP3A1, gene 25642; assay: NVS_ADME_rCYP3A1: NovaScreen (NVS) CYP450-related Enzyme Activity (ADME) Assay for rat CYP3A1 (AID 2283126)
How it was run: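 Cell-free recombinant CYP assay with fluorescent substrate, read 0.5 h after dosing. Screened at 10 uM in duplicate, hits at up to 20 uM in concentration-response; loss of signal versus acetonitrile baseline.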

[2] = target: human AKT serine/threonine Kinase 2 (AKT2), AKT2 (gene 208) (UniProt P31751); assay: NVS_ENZ_hAKT2: NovaScreen (NVS) Enzymatic Assay for human AKT serine/threonine Kinase 2 (AKT2) (AID 2283141)
human AKT serine/threonine Kinase 2 (AKT2), AKT2 (gene 208), sequence (P31751 whole entry, looked up): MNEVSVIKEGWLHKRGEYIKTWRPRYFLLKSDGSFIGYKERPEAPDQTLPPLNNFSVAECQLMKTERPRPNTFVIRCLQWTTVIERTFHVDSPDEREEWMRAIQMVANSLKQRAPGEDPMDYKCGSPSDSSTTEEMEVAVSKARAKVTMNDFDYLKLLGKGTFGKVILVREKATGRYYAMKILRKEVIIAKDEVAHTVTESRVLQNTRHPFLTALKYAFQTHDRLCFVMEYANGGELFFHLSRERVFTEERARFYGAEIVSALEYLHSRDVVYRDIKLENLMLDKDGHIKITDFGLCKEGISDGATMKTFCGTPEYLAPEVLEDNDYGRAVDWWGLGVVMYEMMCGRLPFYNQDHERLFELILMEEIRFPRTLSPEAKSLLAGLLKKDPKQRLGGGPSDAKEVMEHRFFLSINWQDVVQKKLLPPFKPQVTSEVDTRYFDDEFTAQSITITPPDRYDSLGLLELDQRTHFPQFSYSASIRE
How it was run: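 Cell-free fluorescence/electrophoretic mobility shift readout of recombinant human AKT2 activity, 1 h after chemical dosing. Duplicate primary screen at 25 uM, then singleton concentration-response up to 50 uM; loss of signal versus DMSO baseline.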

[3] = target: human Acetylcholinesterase (AChE), ACHE (gene 43) (UniProt P22303); assay: NVS_ENZ_hAChE: NovaScreen (NVS) Enzymatic Assay for human Acetylcholinesterase (AChE) (AID 2283129)
How it was run: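 Cell-free colorimetric enzyme-activity assay; compounds read 0.33 hour after dosing, loss of signal vs DMSO baseline. Primary screen in duplicate at 25 uM single concentration, with active compounds retested in concentration series.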

[4] = target: rat CYP2A2, Cyp2a2 (gene 24895) (UniProt P15149); assay: NVS_ADME_rCYP2A2: NovaScreen (NVS) CYP450-related Enzyme Activity (ADME) Assay for rat CYP2A2 (AID 2283116)
rat CYP2A2, Cyp2a2 (gene 24895), sequence (P15149 whole entry, looked up): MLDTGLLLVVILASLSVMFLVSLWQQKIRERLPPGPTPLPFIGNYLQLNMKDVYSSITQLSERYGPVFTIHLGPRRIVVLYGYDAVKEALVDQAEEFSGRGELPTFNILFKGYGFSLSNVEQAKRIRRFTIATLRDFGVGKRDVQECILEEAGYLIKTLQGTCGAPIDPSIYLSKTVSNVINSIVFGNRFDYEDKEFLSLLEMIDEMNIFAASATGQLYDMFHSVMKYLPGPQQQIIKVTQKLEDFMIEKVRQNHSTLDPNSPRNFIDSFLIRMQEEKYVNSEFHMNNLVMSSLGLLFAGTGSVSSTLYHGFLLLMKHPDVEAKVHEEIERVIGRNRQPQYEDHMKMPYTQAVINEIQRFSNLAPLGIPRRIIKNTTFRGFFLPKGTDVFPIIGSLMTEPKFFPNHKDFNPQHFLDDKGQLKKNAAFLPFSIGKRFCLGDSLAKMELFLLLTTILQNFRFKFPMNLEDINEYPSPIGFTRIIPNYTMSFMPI
How it was run: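 Cell-free recombinant rat CYP2A2 activity with fluorogenic substrate, fluorescence read 0.2 h after dosing. Chemicals screened at 10 uM in duplicate, hits then run in concentration-response up to 20 uM; signal loss versus acetonitrile baseline.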

[5] = target: rat CYP2C11, Cyp2c11 (gene 29277) (UniProt P08683); assay: NVS_ADME_rCYP2C11: NovaScreen (NVS) CYP450-related Enzyme Activity (ADME) Assay for rat CYP2C11 (AID 2283118)
rat CYP2C11, Cyp2c11 (gene 29277), sequence (P08683 whole entry, looked up): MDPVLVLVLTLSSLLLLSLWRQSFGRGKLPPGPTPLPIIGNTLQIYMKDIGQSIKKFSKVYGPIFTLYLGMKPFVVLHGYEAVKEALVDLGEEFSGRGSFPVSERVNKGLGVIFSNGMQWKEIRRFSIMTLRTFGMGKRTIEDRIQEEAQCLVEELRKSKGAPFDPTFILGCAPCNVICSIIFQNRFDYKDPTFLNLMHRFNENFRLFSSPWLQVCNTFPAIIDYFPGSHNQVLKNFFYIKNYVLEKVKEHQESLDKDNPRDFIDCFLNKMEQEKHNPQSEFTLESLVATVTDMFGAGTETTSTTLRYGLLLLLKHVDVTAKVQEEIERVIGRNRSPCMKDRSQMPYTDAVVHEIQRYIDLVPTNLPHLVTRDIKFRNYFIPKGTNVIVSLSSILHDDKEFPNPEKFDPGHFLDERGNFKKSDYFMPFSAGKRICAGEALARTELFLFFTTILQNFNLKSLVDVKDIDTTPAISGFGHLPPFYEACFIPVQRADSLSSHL
How it was run: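 Cell-free recombinant rat enzyme with fluorescent substrate; readout 0.33 h after dosing, loss of signal versus acetonitrile control. Initial duplicate single-point at 10 uM; actives rerun in concentration series.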

[6] = test system: rat CYP2C6, gene 293989; assay: NVS_ADME_rCYP2C6: NovaScreen (NVS) CYP450-related Enzyme Activity (ADME) Assay for rat CYP2C6 (AID 2283120)
How it was run: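 Cell-free recombinant rat CYP2C6 with fluorogenic substrate, read by fluorescence 1 h after dosing; acetonitrile as negative control. Primary screen at 10 uM in duplicate, actives then in concentration-response up to 20 uM.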

[7] = target: human Caspase 5 (CASP5), CASP5 (gene 838) (UniProt P51878); assay: NVS_ENZ_hCASP5: NovaScreen (NVS) Enzymatic Assay for human Caspase 5 (CASP5) (AID 2283137)
human Caspase 5 (CASP5), CASP5 (gene 838), sequence (P51878 whole entry, looked up): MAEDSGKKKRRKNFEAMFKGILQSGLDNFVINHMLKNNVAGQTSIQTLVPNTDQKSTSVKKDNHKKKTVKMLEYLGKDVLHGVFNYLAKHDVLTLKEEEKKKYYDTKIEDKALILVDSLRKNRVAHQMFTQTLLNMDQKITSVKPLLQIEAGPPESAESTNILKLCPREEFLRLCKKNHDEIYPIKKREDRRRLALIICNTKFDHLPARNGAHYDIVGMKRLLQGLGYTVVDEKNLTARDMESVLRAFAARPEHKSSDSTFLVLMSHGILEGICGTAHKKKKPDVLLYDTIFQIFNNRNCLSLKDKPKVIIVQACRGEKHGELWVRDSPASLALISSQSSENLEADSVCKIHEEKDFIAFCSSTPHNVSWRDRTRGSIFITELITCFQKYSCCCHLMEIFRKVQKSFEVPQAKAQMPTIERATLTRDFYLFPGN
How it was run: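 Cell-free protease assay with bacterially expressed CASP5 and a fluorescent substrate, measured at 2 h. Values fitted relative to DMSO as baseline, from concentration-response series topping at 50 uM.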

[8] = target: human Beta-secretase (BACE), BACE1 (gene 23621) (UniProt P56817); assay: NVS_ENZ_hBACE: NovaScreen (NVS) Enzymatic Assay for human Beta-secretase (BACE) (AID 2283140);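 note: hits are inhibitors that reduce fluorescent substrate signal versus DMSO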
human Beta-secretase (BACE), BACE1 (gene 23621), sequence (P56817 whole entry, looked up): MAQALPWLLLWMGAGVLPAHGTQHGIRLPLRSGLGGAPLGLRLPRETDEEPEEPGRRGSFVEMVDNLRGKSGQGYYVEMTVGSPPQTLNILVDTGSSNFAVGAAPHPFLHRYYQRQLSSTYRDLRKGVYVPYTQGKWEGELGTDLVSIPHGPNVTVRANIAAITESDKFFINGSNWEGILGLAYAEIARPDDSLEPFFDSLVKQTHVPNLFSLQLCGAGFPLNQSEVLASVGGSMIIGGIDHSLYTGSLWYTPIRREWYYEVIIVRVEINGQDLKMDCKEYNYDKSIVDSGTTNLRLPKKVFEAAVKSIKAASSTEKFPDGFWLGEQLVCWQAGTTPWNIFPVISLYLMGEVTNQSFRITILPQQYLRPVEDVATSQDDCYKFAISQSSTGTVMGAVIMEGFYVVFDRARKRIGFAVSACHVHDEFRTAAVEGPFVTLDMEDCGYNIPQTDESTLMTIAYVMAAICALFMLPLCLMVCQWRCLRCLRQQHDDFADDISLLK
How it was run: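 Recombinant BACE1 (SF9 extract) incubated with compound and fluorescent substrate, 1 h. Plates carried positive and DMSO negative controls. Initial single dose 25 uM, duplicate; confirmation by concentration series.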

[9] = target: human Caspase 4 (CASP4), CASP4 (gene 837) (UniProt P49662); assay: NVS_ENZ_hCASP4: NovaScreen (NVS) Enzymatic Assay for human Caspase 4 (CASP4) (AID 2283143)
How it was run: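 The cell-free assay used E. coli-expressed enzyme with a fluorogenic substrate, read 2 h after dosing. Signal loss was scored versus DMSO. Screening was in duplicate at 25 uM, then singleton concentration-response up to 50 uM.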

[10] = target: rat CYP2C12, Cyp2c12 (gene 25011) (UniProt P11510); assay: NVS_ADME_rCYP2C12: NovaScreen (NVS) CYP450-related Enzyme Activity (ADME) Assay for rat CYP2C12 (AID 2283119)
rat CYP2C12, Cyp2c12 (gene 25011), sequence (P11510 whole entry, looked up): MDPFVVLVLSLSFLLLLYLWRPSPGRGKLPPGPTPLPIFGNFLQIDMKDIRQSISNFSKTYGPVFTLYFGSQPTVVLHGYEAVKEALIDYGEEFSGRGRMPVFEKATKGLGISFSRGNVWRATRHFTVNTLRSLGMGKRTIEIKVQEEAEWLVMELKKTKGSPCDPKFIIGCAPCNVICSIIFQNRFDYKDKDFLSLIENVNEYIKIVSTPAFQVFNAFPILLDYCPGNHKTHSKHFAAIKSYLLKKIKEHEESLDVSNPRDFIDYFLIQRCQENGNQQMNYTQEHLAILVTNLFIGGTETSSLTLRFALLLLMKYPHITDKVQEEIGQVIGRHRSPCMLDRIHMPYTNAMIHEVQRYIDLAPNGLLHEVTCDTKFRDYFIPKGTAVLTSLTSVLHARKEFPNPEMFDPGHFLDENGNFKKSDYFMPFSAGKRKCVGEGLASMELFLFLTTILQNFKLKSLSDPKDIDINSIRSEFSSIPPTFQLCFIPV
How it was run: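 Cell-free recombinant rat CYP2C12 activity read by fluorescence 0.5 h after dosing; loss of signal versus acetonitrile control. Primary screen in duplicate at 10 uM; actives then run in concentration-response format.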

[11] = target: human Acid Phosphatase 1 (ACP1), ACP1 (gene 52) (UniProt P24666); assay: NVS_ENZ_hACP1: NovaScreen (NVS) Enzymatic Assay for human Acid Phosphatase 1 (ACP1) (AID 2283136)
human Acid Phosphatase 1 (ACP1), ACP1 (gene 52), sequence (P24666 whole entry, looked up): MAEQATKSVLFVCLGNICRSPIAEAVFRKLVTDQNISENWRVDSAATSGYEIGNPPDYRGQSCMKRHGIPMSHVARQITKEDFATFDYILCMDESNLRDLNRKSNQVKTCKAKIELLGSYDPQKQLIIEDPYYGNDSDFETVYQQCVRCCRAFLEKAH
How it was run: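 Recombinant enzyme expressed in Sf9 cells, tested cell-free; activity read by fluorescence with electrophoretic mobility shift separation of substrate and product, 1.5 h after dosing. Primary screen in duplicate at 25 uM, actives then run in concentration series; loss of signal versus DMSO.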

[12] = target: human AKT serine/threonine Kinase 1 (AKT1), AKT1 (gene 207) (UniProt P31749); assay: NVS_ENZ_hAKT1: NovaScreen (NVS) Enzymatic Assay for human AKT serine/threonine Kinase 1 (AKT1) (AID 2283138)
human AKT serine/threonine Kinase 1 (AKT1), AKT1 (gene 207), sequence (P31749 whole entry, looked up): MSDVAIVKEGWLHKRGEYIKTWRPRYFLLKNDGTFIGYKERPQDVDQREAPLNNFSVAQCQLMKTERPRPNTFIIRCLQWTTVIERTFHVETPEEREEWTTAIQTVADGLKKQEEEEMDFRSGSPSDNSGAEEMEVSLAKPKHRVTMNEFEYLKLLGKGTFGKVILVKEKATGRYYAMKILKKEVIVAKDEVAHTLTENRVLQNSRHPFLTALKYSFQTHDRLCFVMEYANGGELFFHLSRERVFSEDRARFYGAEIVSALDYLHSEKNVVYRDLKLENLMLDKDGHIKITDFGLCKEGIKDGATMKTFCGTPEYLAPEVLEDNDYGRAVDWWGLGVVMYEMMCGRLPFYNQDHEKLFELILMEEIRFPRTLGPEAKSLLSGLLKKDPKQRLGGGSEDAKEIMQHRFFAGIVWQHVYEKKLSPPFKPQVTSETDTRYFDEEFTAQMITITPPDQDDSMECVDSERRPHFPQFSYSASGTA
How it was run: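 Signal loss relative to DMSO, measured by fluorescence after electrophoretic separation of substrate and product, indicates inhibition of recombinant enzyme. Readings at 1 h; screening at 25 uM, follow-up curves up to 50 uM.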

[13] = target: human Aurora Kinase A - serine/threonine-protein Kinase 6 (AurA), AURKA (gene 6790) (UniProt O14965); assay: NVS_ENZ_hAurA: NovaScreen (NVS) Enzymatic Assay for human Aurora Kinase A - serine/threonine-protein Kinase 6 (AurA) (AID 2283142)
human Aurora Kinase A - serine/threonine-protein Kinase 6 (AurA), AURKA (gene 6790), sequence (O14965 whole entry, looked up): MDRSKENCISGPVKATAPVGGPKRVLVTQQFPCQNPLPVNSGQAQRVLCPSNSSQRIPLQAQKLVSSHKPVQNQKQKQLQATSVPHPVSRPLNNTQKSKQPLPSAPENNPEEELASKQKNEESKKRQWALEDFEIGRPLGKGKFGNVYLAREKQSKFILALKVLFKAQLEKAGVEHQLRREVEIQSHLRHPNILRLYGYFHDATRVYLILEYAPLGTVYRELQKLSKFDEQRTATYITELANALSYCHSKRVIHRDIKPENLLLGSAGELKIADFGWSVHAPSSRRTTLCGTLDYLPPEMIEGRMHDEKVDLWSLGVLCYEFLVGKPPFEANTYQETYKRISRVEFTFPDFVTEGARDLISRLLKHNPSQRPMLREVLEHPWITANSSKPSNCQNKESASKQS
How it was run: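 Cell-free enzymatic assay with human Aurora A, 1 hour after dosing. Fluorescent substrate turnover detected after electrophoretic mobility shift separation of substrate and product. Screened at 25 uM, actives retested in concentration-response up to 50 uM.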

[14] = target: CDK2 (gene 1017) (UniProt P24941); assay: NVS_ENZ_hCDK2: NovaScreen (NVS) Enzymatic Assay for human Cyclin-Cependent Kinase 2 (CDK2) (AID 2283144)
How it was run: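 Cell-free recombinant human CDK2 with fluorescent substrate, product separated by electrophoretic mobility shift; 1 hr read. Primary screen at 25 uM in duplicate, actives retested in concentration-response up to 50 uM; loss of signal versus DMSO.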

[15] = target: rat CYP2C13, Cyp2c13 (gene 171521) (UniProt P20814); assay: NVS_ADME_rCYP2C13: NovaScreen (NVS) CYP450-related Enzyme Activity (ADME) Assay for rat CYP2C13 (AID 2283121)
rat CYP2C13, Cyp2c13 (gene 171521), sequence (P20814 whole entry, looked up): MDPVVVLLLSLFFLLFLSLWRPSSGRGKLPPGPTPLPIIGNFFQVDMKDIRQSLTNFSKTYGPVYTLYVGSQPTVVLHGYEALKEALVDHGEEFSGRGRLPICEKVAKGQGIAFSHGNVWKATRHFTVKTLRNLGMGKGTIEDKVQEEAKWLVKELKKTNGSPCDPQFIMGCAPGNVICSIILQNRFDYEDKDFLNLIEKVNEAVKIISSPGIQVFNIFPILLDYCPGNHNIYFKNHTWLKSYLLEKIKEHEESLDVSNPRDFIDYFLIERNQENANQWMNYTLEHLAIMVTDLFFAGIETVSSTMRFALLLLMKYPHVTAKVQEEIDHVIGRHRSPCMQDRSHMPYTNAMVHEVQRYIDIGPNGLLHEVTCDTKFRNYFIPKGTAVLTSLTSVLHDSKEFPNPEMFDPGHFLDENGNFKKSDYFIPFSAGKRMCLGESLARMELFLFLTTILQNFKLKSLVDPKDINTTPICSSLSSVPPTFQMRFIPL
How it was run: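 Recombinant rat CYP2C13 with fluorogenic substrate, 0.75 h cell-free incubation; primary screen in duplicate at 10 uM, actives followed in concentration series. Fluorescence loss relative to acetonitrile control indicates inhibition.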

[16] = target: Caspase-3 (Homo sapiens) (UniProt P42574); assay: NVS_ENZ_hCASP3: NovaScreen (NVS) Enzymatic Assay for human Caspase 3 (CASP3) (AID 2283139)
Caspase-3 (Homo sapiens), sequence (P42574 whole entry, looked up): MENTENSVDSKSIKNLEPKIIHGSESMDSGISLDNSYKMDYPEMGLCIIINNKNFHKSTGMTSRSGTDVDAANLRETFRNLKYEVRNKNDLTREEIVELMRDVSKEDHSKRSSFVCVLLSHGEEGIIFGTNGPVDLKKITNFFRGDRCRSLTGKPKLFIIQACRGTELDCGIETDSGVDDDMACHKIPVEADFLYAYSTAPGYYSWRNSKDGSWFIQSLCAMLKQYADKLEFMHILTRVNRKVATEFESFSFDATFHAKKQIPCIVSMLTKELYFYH
How it was run: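 Recombinant human caspase-3 from E. coli with a fluorogenic substrate, read by fluorescence 1 h after dosing. Primary screen in duplicate at 25 uM. Actives (for example ≥30% inhibition) rerun as concentration-response up to 50 uM.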

## COc1nc(C)nc(NC(=O)NS(=O)(=O)c2ccccc2CCC(F)(F)F)n1
[1]
  AC50: 7.5 µM (active) and 7.14 µM (active) and 7.37 µM (active)
[2]
  outcome: inactive

## O=C(O)c1nc(Cl)ccc1Cl
[3]
  outcome: inactive

## CCCC1COC(Cn2cncn2)(c2ccc(Cl)cc2Cl)O1 (stereo not given)
[4]
  AC50: 106 nM (active) and 102 nM (active)
[5]
  AC50: 1.45 µM (active)
[6]
  AC50: 2.45 µM (active)
[1]
  AC50: 2.08 µM (active)
[7]
  outcome: inactive

## CC(C)Oc1cc(-n2nc(C(C)(C)C)oc2=O)c(Cl)cc1Cl
[8]
  outcome: inactive
[9]
  outcome: inactive

## COc1nc(NC(C)C)nc(NC(C)C)n1
[7]
  outcome: inactive

## OC(c1ccc(Cl)cc1)(c1cncnc1)c1ccccc1Cl (stereo not given)
[4]
  AC50: 53.4 nM (active)
[5]
  AC50: 6.58 µM (active)
[10]
  AC50: 3.99 µM (active)
[6]
  AC50: 1.39 µM (active)
[1]
  AC50: 2.92 µM (active)

## CCCN(CCC)c1c([N+](=O)[O-])cc(S(N)(=O)=O)cc1[N+](=O)[O-]
[5]
  outcome: inactive
[10]
  AC50: 3.08 µM (active)
[6]
  AC50: 7.63 µM (active)
[1]
  AC50: 1.24 µM (active)
[11]
  outcome: inactive
[12]
  outcome: inactive
[13]
  outcome: inactive
[14]
  outcome: inactive

## CCON=C(CC)C1=C(O)CC(c2c(C)cc(C)cc2C)CC1=O (stereo not given)
[1]
  AC50: 4.22 µM (active)

## CCNc1nc(Cl)nc(NC(C)C)n1
[4]
  outcome: inactive
[14]
  outcome: inactive

## Cc1c(F)c(F)c(COC(=O)C2C(/C=C(\Cl)C(F)(F)F)C2(C)C)c(F)c1F (stereo not given)
[8]
  outcome: inactive

## CON(C)C(=O)Nc1ccc(Cl)c(Cl)c1
[15]
  AC50: 8.64 µM (active) and 6.6 µM (active)
[1]
  outcome: inactive
[12]
  outcome: inactive

## CCCCOC(=O)c1ccccc1C(=O)OCCCC
[4]
  outcome: inactive
[12]
  outcome: inactive
[8]
  outcome: inactive

## CCCCNC(=O)n1c(NC(=O)OC)nc2ccccc21
[12]
  outcome: inactive
[13]
  outcome: inactive

## CCOC(=O)CC(SP(=S)(OC)OC)C(=O)OCC (stereo not given)
[4]
  AC50: 2590 nM (active)
[5]
  AC50: 0.399 µM (active)
[10]
  AC50: 6.05 µM (active)
[6]
  AC50: 0.0501 µM (active)
[15]
  AC50: 8.12 µM (active)
[1]
  AC50: 1.88 µM (active)

## C#CCOS(=O)OC1CCCCC1Oc1ccc(C(C)(C)C)cc1 (stereo not given)
[16]
  outcome: inactive
[8]
  AC50: 14.8 µM (active)

## Oc1ccccc1-c1ccccc1
[4]
  outcome: inactive
[12]
  outcome: inactive
[13]
  outcome: inactive

## O=C(Nc1ccccc1)Nc1ccnc(Cl)c1
[15]
  AC50: 10 µM (active)
[7]
  outcome: inactive
[8]
  AC50: 5.29 µM (active)

## Cc1ccc(-c2c(Cl)nc(C#N)n2S(=O)(=O)N(C)C)cc1
[5]
  AC50: 6.13 µM (active)
[1]
  AC50: 2.88 µM (active)
[12]
  outcome: inactive
[8]
  outcome: inactive
[13]
  AC50: 23.5 µM (active)

From PubChem BioAssay (EPA / NIEHS)
